PubChem BioAssay AID2732 (Emory University Molecular Libraries Screening Center, 2010)
In all, about 220,000 compounds went through this assay and about 8,200 (3.7%) were called active.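 The calls were made as follows: active = compounds that reduced the stress-induced luciferase reporter signal by more than about 70% of percent inhibition (limit read from the data); inactive = the rest.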 Shown is part of a subset that was picked to be rich in actives.

test: inhibitors of CHOP promoter induction, primary screen, cell-based, unfolded protein response, luciferase reporter (AID 2732); details: CHO-K1 CHOP-promoter luciferase, tunicamycin-induced, 15-18 h; at 10 µM; hits give high values;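 also: 0% = tunicamycin plus vehicle and 100% = wells without tunicamycin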

inhibition, inactive:
Cc1cccc(N2CCN(Cc3nc(C4CC4)no3)CC2)n1 -7.46%
COc1ccc(CCNCC(O)Cn2ccc3ccccc32)cc1OC (stereo unspecified) 7.33%
Cn1nnnc1SCc1cc(=O)[nH]c2ccccc12 6.42%
CCOC(=O)c1cc(C)nc(S(C)(=O)=O)c1C#N -90.6%
O=C(NNC(=O)c1csc(-c2cccnc2)n1)Nc1ccc(Cl)cc1 -32.3%
O=C(CSc1ncn[nH]1)Nc1nc(-c2cccc([N+](=O)[O-])c2)cs1 7.63%
Cn1nccc1NC(=O)CC(CC(=O)O)c1ccccc1 (stereo unspecified) 25.4%
CC(NC(=S)Nc1ccccc1)C(c1cccs1)N1CCOCC1 (stereo unspecified) -3.16%
O=C(O)CCc1cccnc1 16.7%
Cc1cc(C(=O)Nc2c(C)n(C)n(-c3ccccc3)c2=O)cs1 23.5%
CSc1ccc(S(=O)(=O)NC2CCCCC2)cc1 1.25%
COc1cc(N2C(=O)CC3(CCCC3)CC2=O)cc(OC)c1OC -7%
COC(=O)CN1C(C)=Nc2ccc(Br)cc2C1c1ccccc1 (stereo unspecified) -10.6%
C/C(=N/NC(=O)c1ccc(NC(=O)c2ccc(F)cc2)cc1)c1ccccc1 52%
COC(=O)c1ccc(NC(=O)Nc2ccc(C)cc2)cc1 26.6%
Cc1ccc(-n2c(=O)cc(N3CCN(Cc4ccccc4)CC3)[nH]c2=O)cc1 -31.4%
COc1ccc(C(=O)Nc2ncc3c(n2)-c2ccccc2CC3)cc1 -1.8%
CCCCC(CCC(=O)Nc1ccc(C(=O)OCC)cc1)C(=O)O (stereo unspecified) 14.7%
FC(F)(F)c1cc(-c2cccs2)nc(NCc2ccco2)n1 52.2%
CC(C)(C)NC(=O)/C(=C/c1cccnc1)NC(=O)c1ccco1 12.6%
CCOc1cc2[nH]c(=S)n(Cc3ccc(C(=O)NCCOC)cc3)c(=O)c2cc1OCC 9.91%
COc1ccc2[nH]c(=S)cc(C)c2c1 -0.1%
Cn1cccc1/C=N/NC(=O)CNc1cccc2ccccc12 10.8%
Cc1onc(NC(=O)c2ccc([N+](=O)[O-])o2)c1Br -20.6%
CCn1c(CN2C(=O)CSc3ccccc32)n[nH]c1=S 11.5%
COc1ccc(C(=O)Nc2ccccc2C(=O)N/N=C/c2ccccc2OC)cc1 -12.8%
CCOC(=O)c1c(NC(=S)Nc2ccccc2C)sc2c1CCC2 34.1%
COCCCn1c(-c2cccs2)nc2nc3ccccc3nc21 -15%
O=C(NCCc1ccccc1)Oc1ccc(Cl)cc1 -12.7%
CCc1ccc[n+](-c2nc([O-])sc2C=O)c1 9.23%
O=C(CSc1nc2ccccc2o1)N/N=C/c1ccccc1C(=O)O -2.6%
CN(c1ccccn1)c1ncnc2[nH]ncc12 16.3%
CCOC(=O)c1c(-c2ccc(C)cc2)csc1/N=C(\C)C1=C(O)c2ccccc2C1=O 3.26%
COC(=O)c1sc(SC)c(S(=O)(=O)C(C)C)c1N/N=C(\C#N)S(=O)(=O)c1ccccn1 5.06%
COc1cccc(CC(=O)Nc2ccc(-c3csc(C)n3)cc2)c1 7.07%
CCC(=O)c1ccc(OCC(=O)Nc2ccc3nc(C)sc3c2)cc1 0.17%
COc1cc(/C=N/O)ccc1OCc1ccc([N+](=O)[O-])cc1 2.17%
COc1cccc(Nc2nc(N)c([N+](=O)[O-])c(NCc3ccco3)n2)c1 38.9%
C/C=C(/C)C(=O)Nc1cccc(C2=NOC3(C2)C[C@@H](C(N)=O)N(C(=O)C2(C)CC2)C3)c1 (stereo partly specified) -8.38%
Cc1nnsc1C(=O)N/N=C/c1ccccc1Cl -17.2%
COc1ccc2nc(Nc3nc4ccc(NC(C)=O)cc4s3)sc2c1 -58.2%
C=CCNc1ncnc2ccc(Br)cc12 27.4%
Cn1c(SCC(=O)N2CCOCC2)nnc1-c1ccc2ncccc2c1 -14.7%
COc1ccc(CN2CCOC2=O)cc1OC -5.21%
Cc1cccc(C)c1OCC(O)CN1CCCCC1 (stereo unspecified) 10.2%
COc1ccc(CCNC(=O)C2CC3Cn4c(nc5cc(C)c(C)cc54)C3N2C)cc1 (stereo unspecified) -11.2%
CC(C)(O)C#Cc1ccc(C(=O)N2CCC(C(N)=O)(N3CCCCC3)CC2)cc1 20.2%
O=C(NCc1ccco1)C1CCCN1S(=O)(=O)c1ccccc1C(F)(F)F (stereo unspecified) 14.3%
O=C(c1ccc(F)cc1)C1CCN(Cc2cn[nH]c2-c2ccccc2)CC1 15.6%
O=C(O)/C=C/c1ccc2c(c1)OCCO2 -23.6%
Cc1ccc(C(=O)NNC2=Nc3cc([N+](=O)[O-])ccc3OC2)cc1 -15.9%
CC1(C)CCCC2=C1CC1C(=O)N(c3ccccc3)C(=O)C1C2 (stereo unspecified) 12%
COc1ccc(-c2nc(CS(=O)CC(=O)NCc3ccccn3)c(C)o2)cc1 (stereo unspecified) 7.53%
CCOC(=O)c1c(NC(=S)NC)sc2c1CCCC2 14.4%
S=C(NCCc1ccccc1)Nc1ccccc1 -23.1%
Cc1ccc(NC(=O)COC(=O)CCc2nc3ccccc3n2-c2ccccc2)c(C)c1 2.62%
Cn1c(SCC(=O)Nc2ccc(Cl)cc2)nc(O)cc1=O -3.96%
CN(C)S(=O)(=O)c1ccc(NC(=O)COC(=O)c2n[nH]c3ccccc23)cc1 22.3%
Cc1ccc(NC(=S)NCc2ccccc2Cl)c(C)c1 21.4%
CC(C)(CCl)C(=O)Nc1ccc(Sc2ccc(F)cc2)cc1 68%
CCOC(=O)c1c(CC(C)C)csc1/N=C/C1=C(O)CCCC1=O 24.8%
Cc1cc(C)n(C(=O)c2ccc(S(=O)(=O)N3CCCC3)cc2)n1 13%
COCCN1C(=O)N[C@@H](c2ccccc2)C(C(=O)OC)=C1C -1.22%
CCOC(=O)c1ccc(N2C(=O)CC(N3CCN(C(=O)c4ccccc4)CC3)C2=O)cc1 (stereo unspecified) 14.7%
O=C(NCc1cccnc1)Nc1cccc(NC(=O)NCc2cccnc2)c1F 7.4%
COc1cc2c(cc1/C=C1/NC(=O)N(c3ccccc3)C1=O)OCO2 -2.61%
CN1CCc2ccccc2C1Cc1ccccc1NC(=O)c1sc2ccccc2c1Cl (stereo unspecified) 24.9%
Cn1c(=O)c2c(nc(SCC(=O)Nc3ccccc3N3CCCCC3)n2C)n(C)c1=O 21.7%
CCN(CC)CCCN=Cc1c(O)n(-c2ccc(C)cc2)c(=O)c2ccccc12 6.14%
CCc1nnc(NC(=O)c2sc3nc(C)cc(COC)c3c2N)s1 -32%
O=C(Nc1nc2ccc([N+](=O)[O-])cc2s1)c1ccncc1 -12.2%
CC(C)Sc1nnc([C@H](Cc2ccccc2)NC(=O)OC(C)(C)C)o1 11.1%
NC(=O)Cc1ccc2c(c1)[nH]c1ccccc12 -13.9%
COc1cc(/C=C2/C(=O)ON=C2C)ccc1OCc1ccccc1F -26.4%
Cc1ccc(-c2csc(NNC(=O)c3ccccc3)n2)cc1 21.4%
Cc1ccc(S(=O)(=O)NNC(=S)NC(C)(C)C)cc1 -12.5%
CCN(CC(=O)Nc1cccc(S(N)(=O)=O)c1)Cc1nc2ccccc2c(=O)[nH]1 -6.72%
C=CCn1cc(-c2cccc(C(F)(F)F)c2)cc(C#N)c1=O 5.76%

inhibition, active:
Cc1ccc(/C=N/NC(=O)COc2ccccc2-c2ccccc2)cc1 90.4%
CCCc1nc(N2CCN(C)CC2)c2sc(=S)n(-c3ccccc3)c2n1 74.7%
O=C(Oc1ccc(-c2nc(-c3ccccn3)no2)cc1)c1ccccc1 83.7%
CCCCCOC(=O)NCCOC(=O)Nc1ccc(C(=O)OCC)cc1 83.8%
CCOc1cc(/C=C(/C#N)c2ccc(Cl)cc2)cc(Cl)c1OCC(=O)O 87.8%
CCOc1ccc(Nc2nc(Cl)nc(N3CCN(c4ccc(OC)cc4)CC3)n2)cc1 72.4%
N/C(=N\OC(=O)Nc1ccc(Cl)c(Cl)c1)c1ncc(C(F)(F)F)cc1Cl 87.9%
Nc1nc(CC(=O)CSc2ccc(Cl)cc2)nc(Nc2ccc(F)cc2)n1 81.9%
CCn1c(SCC(=O)Nc2cccc(F)c2)nnc1-c1cc2cc(Br)ccc2o1 72.8%
Clc1ccccc1CSc1nnc(-c2ccco2)c(-c2ccco2)n1 71.2%
COc1ccc2c(c1)C(C)=CC(C)(C)N2C(=O)CNCc1ccc2c(c1)OCO2 73.7%
Cc1nnc(NC(=O)Nc2ccc(Cl)c(Cl)c2)s1 86.9%
CCN(c1ccc(NC(=O)COC(=O)CCc2nc3ccccc3n2-c2ccccc2)cc1)C(C)C 79%
CC1CC2=C(CC1/C=N/NC(N)=S)C(C)(C)CCC2 (stereo unspecified) 89.8%
CCOC(=O)c1ccc(NC(=O)c2nc[nH]c2C(=O)NCc2ccccc2)cc1 94.5%
CCN1/C(=C/c2ccc3ccc(C)cc3[n+]2CC)Sc2ccccc21 73%
Cc1cc(C(=O)CCl)c(C)n1CC1COc2ccccc2O1 (stereo unspecified) 106%
COc1ccc2[nH]cc(/C=C(/C#N)S(=O)(=O)c3ccccc3)c2c1 70.3%
